The campaign covered roughly 38,000 compounds. About 1,200 (3.2%) showed an effect of 50% or more. The median lay at about -58%. Many of the other results were omitted from the sample, so strong results are more common in it than they were.
System: Plasmodium falciparum
Assay: Calibr Malaria Delayed Death Assay SOP
Assay type: functional, organism-based
Parameters: scale not given: in the data most compounds retested in dose-response had high values
Settings: concentration 4.99e-06 (unit not given; other assays of the set use mol/L)

Row | SMILES | Percent Effect [%]
1 | CC(C)N1Cc2c(C(=O)N3CCN(C)CC3)nn(C)c2C1 | -111.4
2 | CC(CNC1CCN(c2ccccn2)CC1)Oc1ccc(F)cc1 (stereo not given) | 47.69
3 | Cc1cc(CN2C[C@@H]3COC[C@@H](C(=O)N4CCCCO4)[C@@H]3C2)no1.O=C(O)C(F)(F)F | -37.6
4 | CNc1cc(C)nc(-c2cc(NC3CCNCC3)nc3[nH]ccc23)n1 | -52.32
5 | C=C(C)CSc1nnc(CCNC(=O)OC(C)(C)C)o1 | -85.15
6 | CCC(CO)NC(=O)NCc1cc(C#N)ccc1F (stereo not given) | -31.58
7 | c1cnc(N2CCC3(COCc4cnc(N5CCOCC5)nc43)C2)nc1 (stereo not given) | -59.23
8 | Cc1nc2c(c(NCc3ccc(-c4ccccn4)s3)n1)CCNCC2 | 73.48
9 | COc1ccccc1N1CCC(CNCc2c(C)nn(C)c2OC)C1 (stereo not given) | 51.83
10 | O=C(NC1CC1)C1CNCCN1C(=O)CCOc1ccccc1 (stereo not given) | -111.6
11 | CC(C)CNC(=O)CNc1c(NCc2ccncc2)c(=O)c1=O | -63.87
12 | COCCN(Cc1cccs1)C(=O)C1CCCN(C(N)=O)C1 (stereo not given) | -166.3
13 | CN1C[C@H](O)[C@]2(CCN(C(=O)NCc3ccccc3)C2)S1(=O)=O | -19.04
14 | O=S1(=O)[C@@H](c2ccccc2)[C@H](CO)CN1c1ccccc1 | -141.9
15 | CCc1nc2n(n1)CC(NCc1cc(OC)c3c(c1)OCCO3)CC2 (stereo not given) | -60.23
16 | CC(=O)Nc1ccc(CNc2cccc(CS(C)(=O)=O)c2)cc1 | -47.89
17 | CN(Cc1nc2ccsc2c(=O)[nH]1)C[C@@H]1CCCN2CCCC[C@H]12 | -24.21
18 | CC1CCN(CCNC(=O)c2sccc2C2CC2)CC1 | -42.92
19 | Cc1c(-c2ccccc2)nc2c(c(C)c(C)n2CCN(C)C)c1N | 79.27
20 | COC(=O)C(O)C1CCN(Cc2cccc(-n3cccn3)c2)CC1 (stereo not given) | -42.85

Row | SMILES | Percent Effect [%]
21 | COc1ccc(OCCN(C)c2cc(C)nc(N)n2)cc1 | 62.66
22 | COc1cc2c(cc1CN1C[C@@H](CN3CCOCC3)[C@@H](CO)C1)CCC2 | 19.43
23 | COc1cccc(CNc2cc(C)nc(-c3ccncc3)n2)c1OC | 88.78
24 | CCC(NC(=O)CNC(=O)OC)c1cc(F)ccc1F (stereo not given) | -47.96
25 | c1cnc(-c2nc(C3CCOC3)no2)cn1 (stereo not given) | -46.11
26 | COc1ccc(C(=O)c2cnc(C(C)C)n2C)cc1 | -137.4
27 | CN(Cc1cncnc1)[C@H]1CN(C(=O)c2ccc[nH]2)[C@@H]2CCCO[C@@H]21 | -58.36
28 | CNC(=O)CNC(=O)Nc1cc(-c2ccccc2)ns1 | -97.73
29 | CC(=O)N(C)Cc1ccccc1NC(=O)c1ccccc1C | -129.3
30 | CC(NCc1ccc(C(N)=O)cc1)c1ccc(Cl)c(Cl)c1.Cl (stereo not given) | 4.882
31 | Cc1cnn(CCC(=O)N2CCCN(c3ccccc3C#N)CC2)c1 | -36.97
32 | CN(Cc1ccncn1)C(=O)C1(Oc2ccc(Cl)cc2)CCNCC1 | -76.49
33 | CC(C)C1CCC(N2CCN(CCCS(C)(=O)=O)CC2)CC1 (stereo not given) | 11.68
34 | C=Cc1ccc(CN2C(=O)C3(CCNCC3)Nc3ccccc32)cc1 | 87.33
35 | CC(C)C(=O)NC1CCN(c2cccc(OC(F)(F)F)c2)C1=O (stereo not given) | -46.04
36 | CN1CCC(N(Cc2ccco2)S(=O)(=O)c2cc(Br)ccc2Br)CC1 | 75.01
37 | O=C(c1cccc2c1OCCO2)N1CCCC(n2cccn2)C1 (stereo not given) | -57.7
38 | COCC(=O)N1CCCC1c1csc(Nc2cnccn2)n1 (stereo not given) | -55
39 | O=C(CN1CCCC(c2ccn[nH]2)C1)Nc1nc2c(s1)CCCC2 (stereo not given) | 85.91
40 | CC1CCN(C(=O)CN(Cc2ccco2)C2CC2)CC1 | -121

Row | SMILES | Percent Effect [%]
41 | Cc1cccnc1CC(C)Nc1ncc(C)c(N(C)C)n1 (stereo not given) | 44.79
42 | COc1ccc(-c2ccc(C(=O)N3CCC[C@@H]3CO)o2)cc1 | -98.07
43 | CN(C)C(=O)CN1CCCC1c1cccc(Cc2ccccc2F)n1 (stereo not given) | 67.28
44 | COc1ccc(CN2CCC3(CC2)CN(c2ccccn2)CCO3)cc1.O=C(O)C(F)(F)F.O=C(O)C(F)(F)F | 60.62
45 | CNC(=O)CN(C)CC1(c2ccc(Br)cc2)CC1 | 20.85
46 | CN(Cc1nnc(C2CC2)n1C)C1CCN(CCc2ccccc2)C1 (stereo not given) | -85.28
47 | CC(C)Nc1nc2c(s1)C(=O)CN(C(=O)NCc1ccccc1)C2 | -132.7
48 | Cc1ccccc1CNCc1cc(Cl)ccc1O | 74.83
49 | CCc1cc(CNC(=O)N2Cc3ccccc3N(C)CC2C)on1 (stereo not given) | -73.36
50 | O=C(NCCSc1ccccc1F)NCc1cccnc1 | -28.43
51 | CCn1c(C)nnc1Sc1nn2cc(C)nc2s1 | -124.9
52 | CN(Cc1nnc(C2CCC2)o1)C(C(N)=O)c1cccc(F)c1 (stereo not given) | -103
53 | CCNc1ncc(CN(CCN(C)C)Cc2ccc(C)s2)cn1 | 37.82
54 | COc1c(CNCCc2c[nH]c3ccccc23)c(C)nn1C | -66.3
55 | CCSc1nnc(CCNC(=O)OC(C)(C)C)o1 | -74.82
56 | CN1CCN(Cc2nnc(C3CCN(C(CO)CO)CC3)n2C)CC1 | -107
57 | CCc1ccccc1CN1CCN(Cc2ncc[nH]2)[C@H]2CS(=O)(=O)C[C@H]21 | -62.66
58 | CN(C)C(=O)N1CC2(CCNCC2)c2cc(Cl)ccc21.Cl | 23.36
59 | Cn1cc(-c2nc(CN3CCN(CCO)CC3)cs2)cn1 | -64.62
60 | CO[C@H]1CNC[C@@H]1NC(=O)c1cc(C)nc2c(C)cc(C)cc12 | 73.93

From ChEMBL document CHEMBL3988442, “University of Dundee, Small-Polar-MMV Screening Library” (2021)
